For test [1] the following is noted: Ebola virus entry assay, green fluorescence channel.
For test [2] the following is noted: Ebola virus entry assay, blue channel fluorescence.
For test [3] the following is noted: Ebola virus entry assay, ratio channel.
The conditions of test [4]: Ebola virus entry assay, green channel fluorescence.
For test [5] the following is noted: Ebola virus entry assay, reporter ratio channel; Channel type: primary.

Values without a mark were called inactive. For part of these data: Potency and affinity values are given separately. The source made the active and inactive calls. How the calls were made is not given here.
Wherever efficacy is given: 0% is about no effect.

Broadly, the AC50 is the concentration giving half of the maximal activity seen. For `CCC1(c2cnc[nH]2)Cc2ccccc2C1`, the efficacy in test [1] was -11.3%. The concentration at half-maximal activity (AC50) in test [2] was 25.1 µM (active); in test [5], 31.6 µM (active). In addition, the result in test [3] and in test [4] was inactive.

As to `O=C1NCN(c2ccccc2)C12CCN(CCCOc1ccc(F)cc1)CC2`, the efficacy in test [1] was -43.3%. Also, the AC50 in test [2], in test [3] and in test [5] was 3.16 µM (active) each time. Moreover, the compound was called inactive in test [4].

For the compound `C=CCOc1ccccc1OCC(O)CNC(C)C` (stereo not given), the efficacy in test [1] is -13.2%. The AC50 in test [2], in test [3] and in test [5] was 14.1 µM (active) each time. For the same compound, the result in test [4] was inactive.

With `CCCCc1cc2ccccc2c(OCCN(C)C)n1`, in test [1], the efficacy is -77.9%. The concentration at half-maximal activity (AC50) is 8.91 µM (active) in test [2], 7.08 µM (active) in test [3] and 7.08 µM (active) in test [5]. The compound was called inactive in test [4].

Turning to `Cc1cc(N)c2cc(NC(=O)Nc3ccc4nc(C)cc(N)c4c3)ccc2n1`, the efficacy in test [1] is 18%. Further, the figures for the AC50 in test [2], in test [3] and in test [5] were 22.4 µM (active), 20 µM (active) and 20 µM (active), respectively. Moreover, the result in test [4] was inactive.

On to `Cc1cc2nc3ccc(=[N+](C)C)cc-3sc2cc1N`, for which the efficacy in test [1] was -32.6%. Also, in test [2], the concentration at half-maximal activity (AC50) is 39.8 µM (active). Moreover, the outcome in test [3], in test [4] and in test [5] was inactive.

On to `Clc1ccc(C(Cn2ccnc2)OCc2ccsc2Cl)c(Cl)c1` (stereo not given), for which the efficacy in test [1] was 49.7%. Besides, the AC50 in test [2] is 10 µM (active); in test [3] it was 8.91 µM (active); in test [5], 8.91 µM (active). Further, the compound was classed as inactive in test [4].

Consider `CCCC(C)C1(CC)C(=O)N=C(S)NC1=O` (stereo not given), for which, in test [1], the efficacy is 15.1%. The result in test [2], in test [3], in test [4] and in test [5] was inactive.

Turning to `CN(Cc1cc(Br)cc(Br)c1N)C1CCCCC1`, in test [1], the efficacy is 17.3%. In addition, the AC50 is 22.4 µM (active) in test [2], 20 µM (active) in test [3] and 20 µM (active) in test [5]. Besides, in test [4], the call was inactive.

`Cc1ccc(C(=O)Nc2ccc(S(=O)(=O)O)c3cc(S(=O)(=O)O)cc(S(=O)(=O)O)c23)cc1NC(=O)c1cccc(NC(=O)Nc2cccc(C(=O)Nc3cc(C(=O)Nc4ccc(S(=O)(=O)O)c5cc(S(=O)(=O)O)cc(S(=O)(=O)O)c45)ccc3C)c2)c1`: in test [1], the efficacy is 21.5%. Moreover, the AC50 in test [2] was 39.8 µM (active); in test [3], 20 µM (active); in test [5], 20 µM (active). In test [4], the call was inactive.

For the compound `Cc1ccc(Cl)c(OCC(O)CNC(C)(C)C)c1` (stereo not given), the efficacy in test [1] was -22.3%. For the same compound, the figures for the AC50 in test [2], in test [3] and in test [5] were 15.8 µM (active), 28.2 µM (active) and 28.2 µM (active), respectively. In addition, the compound was classed as inactive in test [4].

On to `Oc1ccc(Cl)cc1Sc1cc(Cl)ccc1O`, for which, in test [1], the efficacy was -28.7%. In addition, the AC50 in test [2] was 10 µM (active); in test [3] it was 15.8 µM (active); in test [5] it was 15.8 µM (active). Besides, the call in test [4] was inactive.

Take `CCCOc1ccc(C(=O)OCCN(CC)CC)cc1N`: in test [1], the efficacy is 35%. Moreover, the AC50 in test [2] is 39.8 µM (active); in test [3], 22.4 µM (active); in test [5], 22.4 µM (active). Besides, in test [4], the result was inactive.

On to `CN(C)CCN(Cc1cccs1)c1ccccn1`, for which, in test [1], the efficacy is 21.2%. Also, the values for the AC50 in test [2], in test [3] and in test [5] were 31.6 µM (active), 17.8 µM (active) and 17.8 µM (active), respectively. In test [4], the call was inactive.

Turning to `C#C[C@]1(OC(C)=O)CC[C@H]2[C@@H]3CCC4=C/C(=N/O)CC[C@@H]4[C@H]3CC[C@@]21CC`, the efficacy in test [1] was -27.8%. The AC50 in test [2] and in test [5] was 39.8 µM (active) each time. Also, the result in test [3] and in test [4] was inactive.

On to `C[N+]1(CC2COC(c3ccccc3)(c3ccccc3)O2)CCCCC1` (stereo not given), for which the efficacy in test [1] was 25%. In addition, the compound was classed as inactive in test [2], in test [3], in test [4] and in test [5].

`O=C(/C=C/c1ccc(O)c(O)c1)O[C@@H]1C[C@@](OC(=O)/C=C/c2ccc(O)c(O)c2)(C(=O)O)C[C@@H](O)[C@@H]1O`: in test [1], the efficacy is 21.8%. Besides, the AC50 in test [2] is 28.2 µM (active); in test [3], 20 µM (active); in test [5], 20 µM (active). In addition, the outcome in test [4] was inactive.

For `CCc1cc2cc(OC)c(OC)cc2c(Cc2ccccc2)n1`, the efficacy in test [1] is 32.1%. The AC50 was 25.1 µM (active) in test [2] and 31.6 µM (active) in test [5]. The outcome in test [3] and in test [4] was inactive.

Regarding `CC(CNC1CCCCC1)OC(=O)c1ccccc1` (stereo not given), the efficacy in test [1] is 19.5%. In addition, the concentration at half-maximal activity (AC50) in test [2], in test [3] and in test [5] was 8.91 µM (active) each time. In addition, the outcome in test [4] was inactive.

For the compound `Cc1c(-c2ccccc2)oc2c(C(=O)OCCN3CCCCC3)cccc2c1=O`, the efficacy in test [1] is -55.6%. Besides, the compound was classed as inactive in test [2], in test [3], in test [4] and in test [5].

For the compound `CC(=O)Oc1ccc2c(c1)CC[C@@H]1[C@@H]2CC[C@]2(C)[C@@H](O)CC[C@@H]12`, the efficacy in test [1] was 11.1%. Moreover, the AC50 is 35.5 µM (active) in test [2], 22.4 µM (active) in test [3] and 22.4 µM (active) in test [5]. In test [4], the outcome was inactive.

Turning to `CCN(CC)CCNC(C(=O)OCCC(C)C)c1ccccc1` (stereo not given), the efficacy in test [1] is 47.8%. The AC50 is 31.6 µM (active) in test [2], 22.4 µM (active) in test [3] and 22.4 µM (active) in test [5]. For the same compound, in test [4], the compound was classed as inactive.

Regarding `CCCN(CCC)CCc1c[nH]c2ccccc12`, the efficacy in test [1] is 39.8%. Further, the AC50 is 35.5 µM (active) in test [2], 31.6 µM (active) in test [3] and 31.6 µM (active) in test [5]. The compound was called inactive in test [4].

As for `CN(C)CCc1c[nH]c2cccc(O)c12`, in test [1], the efficacy is -23.9%. The values for the AC50 in test [2] and in test [5] were 35.5 µM (active) and 39.8 µM (active), respectively. Besides, the result in test [3] and in test [4] was inactive.

Consider `Cn1cnc2c1c(=O)[nH]c(=O)n2C`, for which the efficacy in test [1] is -13.7%. The compound was classed as inactive in test [2], in test [3], in test [4] and in test [5].

In the case of `CCOC(=O)[C@H](CCc1ccccc1)N[C@H]1CS[C@H](c2cccs2)CN(CC(=O)O)C1=O`, the efficacy in test [1] is 24%. Also, the call in test [2], in test [3], in test [4] and in test [5] was inactive.

For `O=S1(=O)c2cccc3cccc(c23)N1CCCN1CCN(c2ccc(F)cc2)CC1`, the efficacy in test [1] was -13.1%. Moreover, the AC50 in test [2], in test [3] and in test [5] was 25.1 µM (active) in each case. Moreover, in test [4], the compound was called inactive.
